About 360 (1.2%) of roughly 31,000 compounds were called active. About 8% were inconclusive and are not listed. Calls come from the whole dose curve. Only a selection was taken, and actives are over-represented in it overall.
molecular target: Polyprotein P1234 (Chikungunya virus (strain S27-African prototype)) (UniProt Q8JUX6); assay: Primary qHTS for inhibitors of NSP2Pro chikungunya virus (CHIKV); conditions: FRET peptide cleavage, fluorescence 1 h; series mostly up to 24.9 µM; activity change, negative = inhibition: at the top concentration; note: nearly all actives have a fitted effect of over 60% in size
Sequence (Q8JUX6 whole entry, looked up): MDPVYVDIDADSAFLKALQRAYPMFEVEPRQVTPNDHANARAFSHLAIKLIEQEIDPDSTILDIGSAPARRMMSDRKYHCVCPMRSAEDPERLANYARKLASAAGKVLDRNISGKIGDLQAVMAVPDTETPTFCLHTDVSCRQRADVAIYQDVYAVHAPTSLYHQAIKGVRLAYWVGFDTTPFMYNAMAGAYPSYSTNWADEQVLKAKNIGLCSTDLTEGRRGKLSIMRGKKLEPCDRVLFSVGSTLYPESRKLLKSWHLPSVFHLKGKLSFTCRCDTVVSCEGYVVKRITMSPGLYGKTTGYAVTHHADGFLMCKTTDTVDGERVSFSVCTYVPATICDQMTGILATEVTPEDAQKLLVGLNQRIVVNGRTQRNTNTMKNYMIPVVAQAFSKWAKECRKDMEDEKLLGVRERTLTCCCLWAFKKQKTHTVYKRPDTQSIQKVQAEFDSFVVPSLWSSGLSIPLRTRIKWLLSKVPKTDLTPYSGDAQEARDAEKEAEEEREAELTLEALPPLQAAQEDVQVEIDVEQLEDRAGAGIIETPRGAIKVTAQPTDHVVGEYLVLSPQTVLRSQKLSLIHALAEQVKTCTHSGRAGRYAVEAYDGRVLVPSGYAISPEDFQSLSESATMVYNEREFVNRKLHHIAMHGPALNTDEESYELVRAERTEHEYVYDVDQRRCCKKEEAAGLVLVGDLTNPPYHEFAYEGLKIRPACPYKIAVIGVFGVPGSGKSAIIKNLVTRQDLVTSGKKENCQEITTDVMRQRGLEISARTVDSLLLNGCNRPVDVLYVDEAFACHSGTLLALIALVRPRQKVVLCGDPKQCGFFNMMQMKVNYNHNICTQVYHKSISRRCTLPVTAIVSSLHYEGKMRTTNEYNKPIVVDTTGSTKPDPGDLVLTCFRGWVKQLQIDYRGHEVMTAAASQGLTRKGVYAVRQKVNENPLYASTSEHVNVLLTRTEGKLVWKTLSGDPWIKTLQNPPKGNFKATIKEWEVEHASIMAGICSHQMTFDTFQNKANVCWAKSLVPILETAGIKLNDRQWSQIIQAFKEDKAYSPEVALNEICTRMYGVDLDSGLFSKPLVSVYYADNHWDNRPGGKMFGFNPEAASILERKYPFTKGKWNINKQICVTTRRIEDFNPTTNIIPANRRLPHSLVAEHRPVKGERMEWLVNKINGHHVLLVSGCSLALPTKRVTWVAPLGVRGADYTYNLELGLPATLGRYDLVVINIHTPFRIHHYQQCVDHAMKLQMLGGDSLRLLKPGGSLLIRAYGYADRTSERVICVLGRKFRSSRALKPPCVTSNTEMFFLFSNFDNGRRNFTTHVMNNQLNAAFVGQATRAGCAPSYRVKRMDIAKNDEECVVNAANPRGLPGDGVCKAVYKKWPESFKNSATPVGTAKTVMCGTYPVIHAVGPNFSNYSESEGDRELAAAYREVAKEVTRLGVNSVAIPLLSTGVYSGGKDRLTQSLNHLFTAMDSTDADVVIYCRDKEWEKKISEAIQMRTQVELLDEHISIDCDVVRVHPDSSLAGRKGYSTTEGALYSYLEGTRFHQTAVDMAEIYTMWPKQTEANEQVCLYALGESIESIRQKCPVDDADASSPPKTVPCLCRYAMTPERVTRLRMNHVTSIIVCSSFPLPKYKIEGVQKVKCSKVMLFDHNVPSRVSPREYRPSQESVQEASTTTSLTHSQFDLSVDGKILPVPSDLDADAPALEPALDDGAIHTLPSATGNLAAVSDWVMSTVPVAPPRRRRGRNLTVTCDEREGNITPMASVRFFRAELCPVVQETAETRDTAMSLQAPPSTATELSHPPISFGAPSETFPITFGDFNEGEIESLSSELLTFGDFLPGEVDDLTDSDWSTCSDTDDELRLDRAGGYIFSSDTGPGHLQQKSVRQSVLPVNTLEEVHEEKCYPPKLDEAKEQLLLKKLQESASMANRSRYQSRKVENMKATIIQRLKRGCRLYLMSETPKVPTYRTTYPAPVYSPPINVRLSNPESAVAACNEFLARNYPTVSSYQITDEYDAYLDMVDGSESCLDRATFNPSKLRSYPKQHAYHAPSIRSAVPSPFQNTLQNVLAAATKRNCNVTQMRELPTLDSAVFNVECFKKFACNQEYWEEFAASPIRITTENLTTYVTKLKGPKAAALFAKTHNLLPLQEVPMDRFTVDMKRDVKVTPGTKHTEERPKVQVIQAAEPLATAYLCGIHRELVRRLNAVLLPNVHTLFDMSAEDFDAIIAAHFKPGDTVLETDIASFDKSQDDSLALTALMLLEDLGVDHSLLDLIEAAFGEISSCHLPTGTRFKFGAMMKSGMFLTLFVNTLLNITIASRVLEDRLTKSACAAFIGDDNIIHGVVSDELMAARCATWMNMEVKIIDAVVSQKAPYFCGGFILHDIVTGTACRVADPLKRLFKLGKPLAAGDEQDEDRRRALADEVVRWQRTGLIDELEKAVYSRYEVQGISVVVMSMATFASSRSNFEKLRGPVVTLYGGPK
Description: PI: Natalia J. Martinez Ph.D. National Center for Advancing Translational Sciences (NCATS), National Institute of Health (NIH), Rockville, Maryland Chikungunya virus (CHIKV) is a mosquito-borne RNA virus that has emerged as one of the most important global arboviral threats in the last decade. Although the first CHIKV vaccine has recently been FDA approved for use in healthy adults at increased risk, to date, there are no available antiviral drugs for CHIKV infection. CHIKV nsP2 protease plays a crucial role in the processing of the viral polypeptide precursor to release enzymes required for viral replication, thus making it a promising drug target for antiviral discovery. Here, we established a high-throughput pipeline to identify small molecule inhibitors of nsP2 proteolytic activity. The pipeline is composed of a suite of 1,536-well in vitro assays to support quantitative high-throughput (qHTS) screening campaigns. Specifically, we developed a fluorescence resonance energy transfer (FRET)-based assay using a fluorogenic peptide substrate encompassing an endogenous cleavage site and purified recombinant protease domain (nsP2pro). Using this assay, we interrogated ~37,000 small molecules, including those in drug repurposing libraries as well as chemically diverse and medicinal chemistry-friendly compounds. Hits were selected for follow-up validation against full-length nsP2 and an additional peptide. FRET-based 1,536-well assays for papain, hepatitis C virus NS3-4A, and human furin proteases were implemented to characterize compound selectivity. […] Novel compounds were identified to be potential nsP2 inhibitors and molecular docking analyses were performed to explain the binding mode of selected hits. In vitro antiviral activity was evaluated for a subset of compounds using a high-throughput CHIKV infection assay. To our knowledge, the pipeline presented here is unprecedented for CHIKV antiviral discovery research.
PROTOCOL TABLE (as described by Inglese J, Shamu CE and Guy RK. 2007) SEQUENCE No. (e.g., 1, 2, 3, etc.); […] (e.g., Cells, Incubation, Reagent, etc.); VALUE; DESCRIPTION. 1; Control / Compound; 20 nL; Echo 655 acoustic dispenser, Greiner 1536-well solid bottom black plate. 2; Enzyme; 4 uL; BioRAPTR FRD liquid dispenser (Beckman Coulter). 3; Incubation; 15 min; room temperature. 4; Reagent; 4 uL; 2.5 uM Peptide 2 substrate. 5; Incubation; 1 hr; room temperature. 6; Detection; Fluorescence; WiewLux microplate reader (PerkinElmer), 525 nm excitation, 598/25 nm emission. NOTES (numbers refer to sequence numbers above). 1. Briefly, 20 nL DMSO, positive control ZnAc (20nM final concentration), and test compounds were transferred into a 1,536-well solid bottom black plate (789176-F, Greiner One) via Echo 655 acoustic dispenser (Beckman Coulter). For primary screens, compounds were tested at 7 concentrations, 1:3 dilution points ranging from 25 uM to 34 nM. Follow-up confirmatory screens were carried out at 11 concentrations, 1:3 dilution points from 25 uM to 0.42 nM. 2. Four uL nsP2pro enzyme mix (150 nM final concentration) in 10 mM Tris-HCl pH 8.0 with 0.01% Tween 20 assay buffer was dispensed into the plate using a BioRAPTR FRD liquid dispenser (Beckman Coulter). 3. The plate was incubated at room temperature (protected from light) for 15 min 4. Four microliter of peptide 2 substrate (2.5 uM final concentration) in assay buffer was added to the plate. 5. After 1 hour, plates were immediately read on a ViewLux high-throughput CCD imager (Exposure = 10 sec, Gain = High, Speed = Slow, Binning = 2X). The above assay was also incorporated in the NCATS HTS facility41, which allowed for robotic liquid and compound dispensing, microplate handling, and fluorescence reading.. REFERENCE: Inglese J, Shamu CE and Guy RK, Reporting data from high throughput screening of small molecule libraries, Nature Chemical Biology, 2007, 3(8): 438-441. doi.org/10.1038/nchembio0807-438.
% is set by controls: 0 for no effect and ±100 for the full control effect; potency is the fitted concentration of half-maximal effect.

Row | SMILES | activity change, negative = inhibition | outcome | Potency
1 | COc1ccc(-c2nc(S(=O)(=O)c3ccccc3)c(N3CCCCC3)o2)cc1 | – | – | 11.2 µM (active)
2 | CCOc1ccc(CCNC(=O)C2=C(C)C(=O)OC23CCC(C)CC3)cc1OCC (centres undefined) | -4.16% (inactive) | – | –
3 | COc1ccc(-c2ccc3ncn(C4CC4)c(=O)c3n2)cn1 | – | inactive | –
4 | Cc1cnc(C2CCC2)n1C1CCN(C(=O)CCC2CCCC2)CC1 | -1.69% (inactive) | – | –
5 | COc1ccccc1OCCCn1c(-c2ccc(Cl)cc2)nc2ccccc2c1=O | -10.8% (inactive) | – | –
6 | CC12CCC(O)CC1=CCC1C2CCC2(C)C(c3cccnc3)=CCC12 (centres undefined) | -16.8% [at 10 µM] (inactive) | – | –
7 | O=C(c1nc(-c2ccsc2)c2cnccn12)N1CCCC1 | -15.1% [at 39.2 µM] (inactive) | – | –
8 | Cc1nn(Cc2ccccc2Cl)c(C)c1CN(C)CC(O)COc1ccc(Cl)cc1 (centres undefined) | 0.58% (inactive) | – | –
9 | O=C(Nc1cc(C(F)(F)F)ccc1Cl)c1ccc2c(c1)CCN2S(=O)(=O)c1ccccc1 | -9.56% (inactive) | – | –
10 | COCC(=O)N(C[C@H]1O[C@@H](CC(=O)NC2CC2)[C@H](O)[C@@H]1O)C[C@H]1O[C@@H](CC(=O)NC2CC2)[C@H](O)[C@@H]1O | – | inactive | –
11 | Cc1ccc(CNC(=O)CSC2=Nc3ccccc3C3=NC(C)C(=O)N23)cc1 (centres undefined) | – | inactive | –
12 | COc1ccccc1-c1nnc2n1N=C(c1ccc(OC(F)F)c(OCC3CC3)c1)CS2 | -5.34% (inactive) | – | –
13 | COc1cc(C(CC(=O)NCCC(C)C)N2Cc3ccccc3C2=O)cc(OC)c1OC (centres undefined) | -20.7% (inactive) | – | –
14 | CCC(=O)N1CCc2cc(Br)cc(S(=O)(=O)CCC(=O)NCc3ccccc3OC)c21 | -13.4% (inactive) | – | –
15 | CCOc1ccc(NC(=O)c2c(NC(=O)Cc3ccccc3)sc3c2CCC(C)C3)cc1 (centres undefined) | – | – | 3.38 µM (active)
16 | CC(C)(C)c1cc(C(=O)O)c(NC(=O)Nc2ccc3[nH]ncc3c2)s1 | 3.33% (inactive) | – | –
17 | Cc1noc(C)c1S(=O)(=O)N1CC(C(=O)NC2CCCCC2)C2(CCOCC2)C1 (centres undefined) | -2.85% (inactive) | – | –
18 | C=CS(=O)(=O)N1CCCN(c2cc(NCCC(=O)O)nc(-c3ccccn3)n2)CC1 | 166% (inactive) | – | –
19 | Cn1c(C(=O)N2CCC(C(=O)N3CCN(c4ccccc4)CC3)CC2)cc2sccc21 | 3.22% (inactive) | – | –
20 | CCOCCOC1CCN(S(=O)(=O)c2ccc(OC)cc2)CC1 | – | inactive | –

Row | SMILES | activity change, negative = inhibition | outcome | Potency
21 | FC(F)(F)c1cccc(N2CCN(C(=S)Nc3ccncc3)CC2)c1 | 0.924% (inactive) | – | –
22 | COc1ccccc1N1CCN(c2ccc(=O)n(CC(=O)NCc3ccc(OC(C)C)cc3)n2)CC1 | -12.8% (inactive) | – | –
23 | O=C(Cn1nc(C2CC2)ccc1=O)NCCc1ccccc1 | -6.14% (inactive) | – | –
24 | CCCc1nc(C(=O)N2CCC3(CCCNC3)C2)cs1 (centres undefined) | – | inactive | –
25 | CCOC(=O)c1ccc(NC(=O)C2CC(=O)N(c3ccc(C(C)C)cc3)C2)cc1 (centres undefined) | – | inactive | –
26 | Cc1c(Cl)cccc1NC(=O)N1CCN(C(=O)c2nsc3ccccc23)CC1 | -22.7% (inactive) | – | –
27 | Cc1cc(C(=O)Nc2cccc(C(F)(F)F)c2)c2c(C)nn(-c3cccc(F)c3)c2n1 | 46.5% (inactive) | – | –
28 | O=C(CSc1nccn1Cc1ccc(Cl)cc1)NCc1ccccc1 | -0.86% (inactive) | – | –
29 | COc1ccc(Cl)cc1S(=O)(=O)N1CCC(c2ccncc2)CC1 | -8.44% (inactive) | – | –
30 | CCOc1ccc(N(Cc2ccccc2)C(=O)c2nc(SCC)ncc2Cl)cc1 | 4.15% (inactive) | – | –
31 | CCOc1ccc(CCNC(=O)c2c(C)oc3ncn(C)c(=O)c23)cc1 | -10.1% (inactive) | – | –
32 | Cn1nnnc1Sc1ncnc2n[nH]c(-c3cccc(S(C)(=O)=O)c3)c12 | – | – | 2.82 µM (active)
33 | COc1ccc(CCNC(=O)C(=O)NCC(c2ccco2)S(=O)(=O)c2cccs2)cc1OC (centres undefined) | -13.2% (inactive) | – | –
34 | COc1cccc(-c2cn3c(n2)N(C(=O)c2cnccn2)CCC3)c1 | 5.42% (inactive) | – | –
35 | O=C(Nc1cc(-c2ccccc2)nn1-c1ccccc1F)c1ccc([N+](=O)[O-])cc1 | 8.97% (inactive) | – | –
36 | O=S(=O)(c1ccc2c(c1)OCCCO2)N1CCN(S(=O)(=O)c2c(F)cccc2F)CC1 | -1.31% (inactive) | – | –
37 | CC(C)NC(=O)c1nn(-c2ccccc2F)nc1CO | – | inactive | –
38 | FC(F)(F)c1cc(Nc2nc3ccccc3c3nncn23)ccc1Cl | -5.64% (inactive) | – | –
39 | CNC(=O)[C@@H](Cc1ccccc1)N1CCC[C@H]1C(=O)NCC1CC1 | -2.23% [at 39.2 µM] (inactive) | – | –
40 | C[C@@H]1[C@H](O)[C@@H]2OC(=O)C3=C2[C@H](CCC3)[C@@]12C[C@@H](c1ccoc1)OC2=O | – | – | 5.44 µM (active)

Row | SMILES | activity change, negative = inhibition | outcome | Potency
41 | CCOc1ccc(CCNC(=O)c2cc3ccccc3n2Cc2cccc(C)c2)cc1OCC | -6.04% (inactive) | – | –
42 | COc1ccc(C2CC(=O)N(Cc3ccccc3C)c3c2c(C)nn3-c2nc(C)cc(C)n2)c(OC)c1 (centres undefined) | -7.48% (inactive) | – | –
43 | CC(NC(=O)c1cc(Sc2ccc(F)cc2F)nc2ccccc12)c1ccccc1 (centres undefined) | -18.2% (inactive) | – | –
44 | O=C(Cn1ccn2nc3c(c2c1=O)CCCCC3)NCc1ccccc1Cl | -6.55% (inactive) | – | –
45 | COc1cc(OC)cc(C(=O)NCCc2csc3nc(-c4ccccc4F)nn23)c1 | -4.65% (inactive) | – | –
46 | N#Cc1ccc(-c2ccc(NC(=O)c3cccs3)cn2)cc1 | 4.86% (inactive) | – | –
47 | Cc1ccc(NC(=O)CCCn2c(=O)c3cccn3c3ccccc32)cc1Cl | -22% (inactive) | – | –
48 | O=C(CSc1ncc(CO)n1Cc1ccc(Cl)cc1)NCc1ccc(F)cc1 | -6.18% (inactive) | – | –
49 | COc1ccccc1CC(=O)N1CCc2c(nc3cc(-c4ccccc4Cl)[nH]n3c2=O)C1 | – | inactive | –
50 | CC1=C(C(=O)N2CCN(c3cccc(C(F)(F)F)c3)CC2)C2(CCCCC2)OC1=O | -21.5% (inactive) | – | –
51 | CCOC(=O)c1cccc(NC(=O)Cn2cnc3nc4c(cc3c2=O)CCCC4)c1 | -27.2% (inactive) | – | –
52 | CCC(=O)N1N=C(c2ccc(OC)cc2)CC1c1cn(-c2ccccc2)nc1-c1cccs1 (centres undefined) | -18.6% (inactive) | – | –
53 | Cc1ccccc1[C@@H](C(=O)NC1CCCCC1)N(C(=O)Cn1ccnc1C)c1cccc(F)c1 | 4.93% (inactive) | – | –
54 | O=[S+]([O-])(c1ccc2c(c1)OCCO2)N1CCN([S+](=O)([O-])c2c(Cl)cc(Cl)cc2Br)CC1 | -5.69% (inactive) | – | –
55 | Cc1ncc([N+](=O)[O-])n1C[C@H](O)CN1CCOCC1 | 11.8% (inactive) | – | –
56 | O=C(C1CCCC1)N1CC2(CCCN(Cc3ccccn3)C2)Cc2ccccc21 (centres undefined) | – | inactive | –
57 | CC(=O)N1Cc2ccccc2CC2(CCN(Cc3ccc(O)cc3)CC2)C1 | -17.4% (inactive) | – | –
58 | Cc1cc(F)ccc1NC(=O)CCC1CCCN(C(=O)c2ccc(Cl)s2)C1 (centres undefined) | -2.75% (inactive) | – | –
59 | Cc1cccc(NC(=O)CSc2ncc(-c3ccccc3)[nH]2)c1C | – | inactive | –

— PubChem BioAssay AID1964107 (National Center for Advancing Translational Sciences (NCATS), 2024)
